Compounds with a hit are over-represented: about 3.5% of the library has one in this group of screens.
TROY NFkB inh: inhibitors of TROY-dependent NF-kB signaling; inhibition, % at 10 µM; actives 0.98% (n = 360,000); Q293 LMP1-TROYcd NF-kB luciferase reporter, 4 h;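 active = compounds whose plate-normalised and pattern-corrected inhibition of the luciferase reporter signal at the single screening dose is 50% or more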
C8 TRAIL sens: sensitizes caspase-8 expressing cells to TRAIL | NB7+C8 cells + TRAIL, ATPlite viability luminescence | inhibition (viability loss, TRAIL sensitization), % at 10 µM | actives 1% (n = 360,000);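 active = compounds causing at least 50% loss of cell viability in the single-dose screen, relative to plate controls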
TWEAK Fn14 block: TWEAK-Fn14 signaling inhibition; inhibition, % at 10 µM; actives 2% (n = 360,000); TWEAK-stimulated Fn14 reporter cells, luciferase luminescence, 8 h; in the data active = inhibition above about 50%
PPC-1+TRAIL kill: kills PPC-1 cancer cells in the presence of TRAIL | PPC-1 cells + TRAIL, ATPLite viability luminescence | cell killing (% activity), % at 4 µM or 5 µM | actives 0.41% (n = 220,000) | AID 1443;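 active = cell killing above 50% in the first pass at 4 µM, then a duplicate retest at 5 µM averaging 50% or more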;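 also: plate controls were cells with TRAIL plus DMSO for no effect and medium-only wells lacking cells for full effect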
Platelet DG rel: platelet dense granule release activity. inhibition, %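 (compounds screened at 7.5 µM in platelet-rich plasma)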. actives 0.22% (n = 300,000). human platelet-rich plasma, SFLLRN dense granule ATP release, luminescence;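 active = mean replicate score, as percent of positive control, at or above 50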
HSP90 inh: HSP90 refolding inhibition in rabbit reticulocyte lysate; actives 0.91% (n = 290,000); AID 1789; luciferase refolding luminescence, 3 h; inhibition, % at 5.6 µM;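 active = inhibition above the screen-wide mean plus 3 SD, computed separately per campaign, cut at about 16% in these data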;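 also: 0% = DMSO wells and 100% = 60 µM geldanamycin wells; inhibitors lower the luminescence because luciferase stays unfolded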
* = called active by the depositor; . = not tested or not shown.

SMILES	TROY NFkB inh	C8 TRAIL sens	TWEAK Fn14 block	PPC-1+TRAIL kill	Platelet DG rel	HSP90 inh
O=C(O)c1ccccc1C(=O)Nc1cccc([N+](=O)[O-])c1	-4	11	-10	13	-6	-1
O=C(Nc1ccccc1NC(=O)c1c(F)c(F)c(F)c(F)c1F)c1c(F)c(F)c(F)c(F)c1F	9	82*	-9	-16	8	3
CS(=O)(=O)N1CCC(C(=O)NNC(=O)Nc2ccc(F)c(Cl)c2)CC1	-2	18	12	.	0	6
CCc1cc2c(=O)[nH]c(-c3ccccn3)nc2s1	18	53*	16	60*	8	3
O=C(C=Cc1ccccc1O)c1ccccc1O	8	12	62*	.	.	.
Cc1sc2ncnc(N3CCC(C(=O)N(C)CC(=O)Nc4cccc(F)c4)CC3)c2c1C	41	7	65*	.	.	.
O=C(c1cnc2ccccc2n1)N1CCN(c2ccc(C(F)(F)F)cn2)CC1	-22	3	-2	-3	1	-2
Cc1cc(/C=C2/NC(=O)NC2=O)c(C)n1-c1ccccn1	-26	1	3	29	-2	4
CNC(=O)/C(=C\c1cccc(Oc2ccccc2)c1)NC(=O)c1ccccc1	-20	-8	-3	16	2	2
CCOC(=O)c1c(C)[nH]c(C(=O)Nc2cc(OCC)c(N3CCOCC3)cc2OCC)c1C	-3	13	1	.	.	.
O=C(CN(C(=O)c1ccc(Cl)cc1)C1CCCCC1)Nc1ccc(Cl)c([N+](=O)[O-])c1	35	-1	51*	11	3	1
Cc1cc(C)c2cc3c(N)c(C(=O)N4CCOCC4)sc3nc2c1	-19	-9	-3	12	0	0
COCCNC(=O)CN(C)S(=O)(=O)c1ccc(Br)cc1	9	-12	0	-4	14	-1
CCc1ccccc1OCC(=O)Nc1nc(-c2cccnc2)cs1	61*	14	-39	6	2	1
OCCN1CCN(CC(O)COc2ccc(Cl)cc2)CC1 (centres undefined)	-3	-2	6	-19	50*	-2
COc1ccc(/C=N/NC(=O)c2cccnc2)cc1COc1ccc([N+](=O)[O-])c(C)c1	55*	24	23	2	5	5
CN1CCN(c2ccc(CNC(=O)c3cc4ccccc4o3)cc2)CC1	-29	7	-12	6	5	-1
Cn1nnnc1Sc1ncnc2scc(-c3ccc(C(F)(F)F)cc3)c12	55*	36	93*	.	.	.
COc1cccc(-c2ccc3ncnc(NCc4cc(C)cs4)c3c2)c1	42	-1	77*	.	.	.
CC(C)c1cccc(-c2ccc3c(c2)S(=O)(=O)c2cccc(C(=O)NCc4ccccc4)c2C3=O)c1	15	-4	-50	.	.	.
CCn1c2ccccc2c2cc(NC(=O)CSc3nccc(=O)[nH]3)ccc21	16	-2	5	6	-15	-2
Cc1[nH]c2c(C)cccc2c(=O)c1CN1CCCCCC1	-17	-3	-14	.	4	-4
O=C(Cc1ccccc1)NCC(=O)OCC(=O)c1ccc(F)cc1	7	-31	0	.	-12	-1
COc1ccc(S(=O)(=O)NC(C)C(=O)Nc2ccc3c(c2)OCO3)cc1OC (centres undefined)	-6	-15	-2	.	7	-1
Cc1cccc(NC(=O)N2CCC(NC(=O)C3CCCCC3)CC2)c1	10	6	1	.	0	-2
SMILES	TROY NFkB inh	C8 TRAIL sens	TWEAK Fn14 block	PPC-1+TRAIL kill	Platelet DG rel	HSP90 inh
O=C(OCc1cn([C@@H]2CN(C(=O)c3cccs3)[C@@H](c3ccccc3)C[C@H]2O)nn1)c1ccccc1	-21	35	17	.	.	.
O=C(NC(c1ccc(Cl)cc1)c1cnccn1)C1CCN(CCCc2ccccc2)CC1 (centres undefined)	0	0	9	.	.	.
O=C(Nc1ccccc1C(=O)N1CCCCC1)c1cccc(S(=O)(=O)N2CCOCC2)c1	.	-7	60*	14	-7	-1
CCn1c(=O)c2sccc2n(Cc2ccccc2)c1=O	1	9	-1	.	3	4
Cc1ccc(C)c(S(=O)(=O)N(C(=O)c2ccncc2)c2ccc(OC(=O)c3ccncc3)cc2)c1	68*	-2	84*	3	-1	3
O=C(Nc1nnc(-c2ccc(Cl)cc2)o1)C1CCCCC1	-18	1	-4	4	5	.
CN(CC(=O)N1CCCCCC1)S(=O)(=O)c1ccc(F)cc1	-5	11	-14	20	1	-3
COc1cc(NC(=O)CN2CCN(C(=O)C3CCCO3)CC2)c(OC)cc1Cl (centres undefined)	0	-22	-4	.	-30	1
O=C(c1cnc(Cl)c(Cl)c1)N1CCN(S(=O)(=O)c2ccc3ccccc3c2)CC1	37	48*	-17	.	.	.
O=C(O)CC(CCc1ccccc1)OC1OC(CO)C(O)C(O)C1O (centres undefined)	1	5	59*	0	.	.
COc1ccc(OC)c(NC(=O)COC(=O)c2c3c(nc4ccccc24)CCCC3)c1	29	17	55*	0	10	3
CC(=O)Oc1ccc(CN2C(=O)C(CCc3ccccc3)ON=C2c2cnccn2)cc1 (centres undefined)	-30	-11	-6	.	.	.
COc1ccc(S(=O)(=O)N2CC=C(c3ccccc3)CC2)cc1OC	15	-4	0	.	.	.
NC(=O)C1CCN(C(=O)c2ccc([N+](=O)[O-])cc2NC(=O)c2cccs2)CC1	7	-7	3	.	3	-2
COc1ccc(NC(=S)N2CCN(S(=O)(=O)c3ccc(F)cc3)CC2)cc1	-11	1	14	.	.	-1
COc1cc(OC)c(OC)cc1/C=N/n1c(C)nc2ccccc2c1=O	13	30	97*	.	6	-4
Cc1cccc(Nc2nc(N)nc(CCl)n2)c1C	-16	94*	-1	39	-1	-4
COc1ccc(-c2noc(CCCCC(=O)N3CCN(c4cc(C)ccc4C)CC3)n2)cc1	44	19	64*	.	.	.
O=C(c1ccccc1)c1nn(-c2ccc(Cl)cc2)c(=O)cc1C(F)(F)F	-48	23	74*	24	9	-5
O=C(NCCCl)Nc1cc([N+](=O)[O-])ccc1Cl	62*	1	-2	16	-1	1
Cc1cc(C)n2nc(NCc3cccc(Br)c3)nc2n1	80*	-5	-18	2	-9	2
Cc1cc(Cl)cc(C)c1OCC(=O)NC1CCCCCC1	-43	-5	-23	.	.	.
c1ccc(-c2nnc(CN3CCC4(CC3)OCCO4)o2)cc1	-19	6	-24	12	13	3
C[C@@H](NC(=O)c1ncn(C)c1C(=O)N[C@H](C)c1ccccc1)c1ccccc1	-16	-6	3	.	.	.
COC(=O)[C@H](NC(=O)c1cc([C@@H](NC(=O)OC(C)(C)C)C(C)C)sc1N)C(C)C	.	5	.	.	.	.
